Measurements as given in PubChem BioAssay AID687036 (The Scripps Research Institute Molecular Screening Center, 2013).
The whole screen tested about 3,300 compounds, of which about 1,400 (42%) were called active. So high a share suggests a set chosen from earlier hits. Only a sample is shown. A number with no mark means an inactive call.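 Rule for the calls: active = mean inhibition across replicates above the hit cutoff derived for the earlier primary screen (cut at about 22% in these data); inactive = the rest.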

These compounds were tested against Protein arginine N-methyltransferase 1 (Homo sapiens) (UniProt Q99873) (assay: human PRMT1 activity-probe blockers, retest – biochemical, fluorescence polarization, triplicate, confirmation (AID 687036)). Conditions: recombinant His-PRMT1, activity-based probe fluorescence polarization; at 2.79 µM; stronger effect = higher value.
Protein arginine N-methyltransferase 1 (Homo sapiens), sequence (Q99873 whole entry, looked up): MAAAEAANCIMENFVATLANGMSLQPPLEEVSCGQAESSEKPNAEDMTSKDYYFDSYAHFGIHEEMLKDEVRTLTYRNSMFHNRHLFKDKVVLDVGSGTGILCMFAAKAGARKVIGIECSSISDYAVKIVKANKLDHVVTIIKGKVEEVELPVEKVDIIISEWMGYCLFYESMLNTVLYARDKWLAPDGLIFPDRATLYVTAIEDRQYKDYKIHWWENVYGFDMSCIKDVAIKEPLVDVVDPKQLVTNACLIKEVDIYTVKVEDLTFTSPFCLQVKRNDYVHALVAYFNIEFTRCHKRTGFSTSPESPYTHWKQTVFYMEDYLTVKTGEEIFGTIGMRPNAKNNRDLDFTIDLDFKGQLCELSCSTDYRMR

SMILES	inhibition
Oc1ccc2ccc3cccc[n+]3c2c1	155% (active)
COc1cc(C(=S)NC2CCCCC2)ccc1O	5.36%
O=C(COC(=O)Cn1cnc2ccccc21)Nc1cccc2c1C(=O)c1ccccc1C2=O	4.11%
CC(=NNC(=S)N1CCCCCC1)c1ccccn1	5.21%
C=CS(=O)c1sc(Cl)c(N2CCOCC2)c1[N+](=O)[O-] (stereo unspecified)	87.1% (active)
Clc1ccccc1CSc1nnc(-c2ccco2)c(-c2ccco2)n1	65.4% (active)
CN(CCOc1ccccc1)C(=O)c1cc(-c2ccco2)nc2ccccc12	10.7%
Cc1cccc(NC(=O)c2sc3nc(N4CCOCC4)c4c(c3c2N)CCCC4)c1	10.1%
COc1ccc(N2C(=O)/C(=C\c3ccco3)N=C2SCC(N)=O)cc1Cl	5.26%
COc1cccc(NC(=O)COC(=O)/C=C/c2ccco2)c1	10.2%
COCCNC(=S)Nc1cc(S(=O)(=O)N2CCOCC2)ccc1N1CCCCC1	4.34%
COc1cc(C(=S)NCc2ccccc2)cc(Br)c1O	19.8%
N#Cc1ccccc1S(=O)(=O)N1CCN(Cc2c(O)ccc3ccccc23)CC1	33.1% (active)
COc1ccc(CCN2C(=O)CC(N3CCC(C(N)=O)CC3)C2=O)cc1OC (stereo unspecified)	12.1%
CO/N=C(\C(=O)N[C@@H]1C(=O)N2C(C(=O)O)=C(COC(C)=O)CS[C@H]12)c1csc(N)n1 (stereo in doubt)	11.4%
NS(=O)(=O)c1ccc(NC(=O)COC(=O)c2c3c(nc4ccccc24)/C(=C\c2ccc4c(c2)OCO4)CCC3)cc1	0.89%
O=C(CCN1CCc2ccccc2C(O)(c2ccccc2)C1)c1ccc2c(c1)OCCO2 (stereo unspecified)	38% (active)
O=C(O)/C=C/C(=O)NNc1ccc([N+](=O)[O-])cc1	12.7%
Cc1ccc(-n2nc(-c3ccco3)cc2C(=O)NCc2cccnc2)cc1	19.5%
Cc1ccc(N2C(=O)CC(Sc3ncn[nH]3)C2=O)cc1 (stereo unspecified)	24.3% (active)
Cc1ccc(-c2ccc(/C=C(\C#N)C(N)=S)o2)c([N+](=O)[O-])c1	3.06%

SMILES	inhibition
S=c1ccc2ccccc2[nH]1	10.8%
O=C(NC(Cc1c[nH]c2ccccc12)C(=O)O)/C(=C/c1ccco1)NC(=O)c1ccccc1 (stereo unspecified)	9.09%
COc1ccc(NC(=O)CSc2nc(SC)ns2)c(OC)c1	30.5% (active)
Cc1ccc(-c2nn(-c3ccccc3)cc2/C=C2\SC(=S)N(CCCCCC(=O)O)C2=O)o1	18.1%
CSc1c(SCc2ccccc2)cnn(Cc2ccccc2)c1=O	18.4%
c1ccc(Cc2c(-c3ccco3)nc3c4ccccc4ccn23)cc1	9.04%
CCOC(=O)N1C(=O)C[C@](Sc2ccc(C)cc2)(C(=O)OC)[C@H]1c1ccccc1	60.5% (active)
CC(=O)N1CCN(C(=O)c2cc(-c3ccc(C)o3)nc3ccccc23)CC1	13%
COc1cc(C2CC(=O)N3CN(Cc4ccccc4)CSC3=C2C#N)ccc1OCc1ccccc1 (stereo unspecified)	12.4%
Cc1cccc(CS(=O)(=O)c2ncc(Cl)c(C(=O)Nc3ccc(F)cc3)n2)c1	18.9%
COc1ccc(C(=O)COC(=O)COc2ccc(C)c(C)c2)cc1	3.72%
O=C(Nc1ccccc1)c1nnsc1S(=O)(=O)c1ccc(Cl)cc1	79.7% (active)
Cc1cc(C)cc(C(=O)NC2C(=O)N3C(C(=O)O)=C(CSc4nnc(C)s4)CSC23)c1 (stereo unspecified)	15.9%
CC(NC(=O)CSc1nc2c(cc1C#N)CN(C)CC2)c1ccccc1 (stereo unspecified)	6.37%
Cc1ccccc1CN1C[C@@H]2C[C@@H](c3cn(C)nc3-c3ccccc3)N3CCC[C@@]23C1=O	5.9%
Cc1cccc(NC(=O)c2nc(S(=O)(=O)Cc3ccccc3)ncc2Cl)c1	16.1%
c1ccc(CN2CCC(N=C3NN=C(c4ccc5c(c4)OCCO5)CS3)CC2)cc1	27.8% (active)
COc1ccc(NC(=O)CN(C)C(=O)c2cc(-c3ccc(C)o3)nc3ccccc23)cc1	13.6%
Cc1cc(C)c(S(=O)(=O)NN=C2c3ccccc3[C@H]3Cc4csc[n+]4[C@@H]23)c(C)c1	13.2%
CCN(CC)S(=O)(=O)c1cccc(-c2n[nH]c(=S)n2/N=C/c2ccc(C(=O)OC)cc2)c1	65.6% (active)
Cc1cccc(NC(=O)CSC(N)=O)c1C	96.6% (active)

SMILES	inhibition
Cc1ccc(CNC(=O)CCS(=O)(=O)c2ccc3c(c2)CC(C)N3C(=O)C2CC2)o1 (stereo unspecified)	5.73%
CC1=C(C)CC2C(=O)N(c3cccc4ccccc34)C(=O)C2C1 (stereo unspecified)	54.1% (active)
N#CC1=C(N)Oc2[nH]c(=S)[nH]c(=O)c2C12C(=O)Nc1ccccc12 (stereo unspecified)	66.4% (active)
O=c1/c(=C/c2ccc(CNS(=O)(=O)c3ccccc3)o2)sc2n1CCN=2	-3.63%
CCc1n[nH]c(=S)n1/N=C/c1c[nH]c2ccc(Br)cc12	18%
CCOC(=O)c1cc2n(c1N)-c1ccccc1C2=O	116% (active)
COc1cccc(NC(=O)CSc2nccn(-c3ccc4c(c3)OCCO4)c2=O)c1	26.1% (active)
CCC(c1nnnn1Cc1ccco1)N(Cc1cc2cc(OC)ccc2[nH]c1=O)C1CCCCC1 (stereo unspecified)	18%
COc1ccccc1C(=O)NN1C(=O)C2C3C=CC(O3)C2C1=O (stereo unspecified)	8.23%
CC(=O)N1CC(C)c2scc(C)[n+]2-c2ccccc21 (stereo unspecified)	50.9% (active)
CCOC(=O)c1ccc(N2C(=O)CC(N3CCC(C(=O)OCC)CC3)C2=O)cc1 (stereo unspecified)	1.87%
O=C(Nc1cccc(F)c1)c1cc(-c2ccco2)nc2ccccc12	3.51%
C=CCn1c(=S)[nH]c2scc(-c3ccco3)c2c1=O	56.8% (active)
O=C(NC1=CC(=O)c2ccccc2C1=O)c1ccccc1	42.6% (active)
N#CC1=C(N)Oc2c(sc3ccccc23)C1c1ccco1 (stereo unspecified)	28.5% (active)
COc1ccccc1-n1c(SCC(=O)Nc2ccc(Cl)cc2)nc(O)c(Cc2ccccc2)c1=O	18.7%
S=c1[nH]nc(-c2ccco2)n1/N=C/c1ccc(Br)s1	13.1%
Cc1ccnc(-n2sc3ccccc3c2=O)n1	89.8% (active)
CCOC(=O)N1CCN(C(c2cccnc2)c2ccc3cccnc3c2O)CC1 (stereo unspecified)	82.2% (active)
